Compound activity from PubChem BioAssay.
The list is not random: actives were taken first. Their share in the collection is about 18%.
Six1-Eya2 blk: qHTS Assay for Inhibitors of the Six1/Eya2 Interaction | Homeobox protein SIX1 (Homo sapiens) + Protein phosphatase EYA2 (Homo sapiens), … | AlphaScreen GST-Six1/His-Eya2 binding, biochemical; active compounds read low | activity change, % (test concentration not listed) | 360,000 tested, 0.56% active; in the data active means activity change below about -65%; inconclusive means mostly about -30% to -63%
Target sequence (O00167 whole entry, looked up): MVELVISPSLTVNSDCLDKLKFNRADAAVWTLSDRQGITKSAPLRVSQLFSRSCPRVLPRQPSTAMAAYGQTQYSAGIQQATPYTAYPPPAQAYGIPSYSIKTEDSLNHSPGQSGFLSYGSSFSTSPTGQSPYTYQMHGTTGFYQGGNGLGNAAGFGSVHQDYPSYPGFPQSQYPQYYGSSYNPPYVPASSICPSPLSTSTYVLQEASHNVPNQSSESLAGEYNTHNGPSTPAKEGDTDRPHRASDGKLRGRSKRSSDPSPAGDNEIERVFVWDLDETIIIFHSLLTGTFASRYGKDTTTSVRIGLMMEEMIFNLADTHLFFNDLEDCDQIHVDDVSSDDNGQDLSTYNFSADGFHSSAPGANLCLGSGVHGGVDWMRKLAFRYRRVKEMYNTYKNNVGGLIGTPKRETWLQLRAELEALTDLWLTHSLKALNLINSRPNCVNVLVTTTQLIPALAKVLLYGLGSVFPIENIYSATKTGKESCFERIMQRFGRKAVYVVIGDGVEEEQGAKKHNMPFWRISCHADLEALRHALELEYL
Target sequence (Q15475 whole entry, looked up): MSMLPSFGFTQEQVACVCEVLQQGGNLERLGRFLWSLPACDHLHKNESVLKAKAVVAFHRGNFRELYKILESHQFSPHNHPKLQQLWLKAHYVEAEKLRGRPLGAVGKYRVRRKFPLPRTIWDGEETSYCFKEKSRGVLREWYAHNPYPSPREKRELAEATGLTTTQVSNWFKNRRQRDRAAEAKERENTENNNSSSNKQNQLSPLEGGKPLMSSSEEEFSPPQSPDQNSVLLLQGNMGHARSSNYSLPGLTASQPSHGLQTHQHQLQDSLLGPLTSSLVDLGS
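Homogeneous AlphaScreen proximity assay pairing GST-Six1 with His-tagged Eya2 (added as 5X mix: 250 nM and 500 nM) in 50 mM Tris pH 8.0, 300 mM NaCl, 1 mM TCEP. Glutathione donor and nickel acceptor beads; 1 h, 37 °C, dark.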
TDP1 cell CPT: qHTS for Inhibitors of human tyrosyl-DNA phosphodiesterase 1 (TDP1): qHTS in cells in presence of CPT; chicken DT40 Tdp1-/-;hTDP1 cells + 20 nM CPT, ATP luminescence, 48 h; Potency, µM (series often up to 46.2 µM), for the others: at the top dose activity change, negative = growth inhibition, most hits filed as inhibitors; 420,000 tested, 12% active; AID 686979, 2013; further: potency means the concentration at half of the fitted maximal effect; nearly all actives have a fitted effect of over 55% in size
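Cell growth measured by CellTiter-Glo luminescence after a minimum 48 h, 37 C compound exposure with 20 nM CPT in Tdp1-knockout DT40 cells stably expressing hTDP1, seeded 400/well; qHTS titration format.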
TDP1 cell noCPT: qHTS for Inhibitors of human tyrosyl-DNA phosphodiesterase 1 (TDP1): qHTS in cells in absence of CPT; DT40 Tdp1-/- hTDP1 cells, no CPT, ATP luminescence, 48 h; 420,000 tested, 15% active; Potency, µM (doses to about 46.2 µM), inactives show at the highest dose activity change, negative = growth inhibition, most hits filed as inhibitors; AID 686978, 2013; further: potency means the concentration at half of the fitted maximal effect; nearly all actives have a fitted effect of over 55% in size
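Camptothecin absent (DMSO only). Human TDP1-complemented DT40 knockout cells, 400 cells/well, 37 °C for minimum 48 hr; ATP measured via CellTiter-Glo, 30 min dark incubation, luminescence.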
CtBP-E1A blk: qHTS Assay for Inhibitors of the CtBP/E1A Interaction; AlphaScreen GST-E1A/His-CtBP binding, 1536-well; active compounds read low; activity change, % (no concentration beside the values); 340,000 tested, 0.49% active; AID 651724, 2012; in the data active means activity change below about -65%; inconclusive means mostly about -30% to -63%
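Homogeneous bead-based format: GST-tagged E1A captured on glutathione donor beads, His-tagged CtBP on nickel acceptor beads; compounds precede bead addition by 2 h at 37 °C.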
IL-1B inflam inh: qHTS for Inhibitors of Inflammasome Signaling: IL-1-beta AlphaLISA Primary Screen. activity change, % at 57.5 µM. AID 743279, 2014. 360,000 tested, 4.7% active. THP-1 LPS/ATP IL-1B secretion, AlphaLISA, 16 h; active compounds read low; in the data active means activity change below about -50%; inconclusive means mostly about -30% to -49%
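Secreted IL-1B measured by AlphaLISA bead assay after 16 h compound exposure of THP-1 cells; compounds (final up to 57.5 uM) added 1 h before LPS (250 ng/mL) and ATP (1.25 mM) stimulation; lower signal means less secretion.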
TDP1 inh: qHTS Assay for Inhibitors of Tyrosyl-DNA Phosphodiesterase (TDP1); recombinant TDP1, AlphaScreen DNA substrate cleavage; Tyrosyl-DNA phosphodiesterase 1 (Homo sapiens), Q9NUW8; 350,000 tested, 0.28% active; Potency, µM (highest dose often 130 µM), without a hit: top-dose activity change, negative = inhibition, most hits filed as inhibitors; further: potency means the concentration at half of the fitted maximal effect; nearly all actives have a fitted effect of over 40% in size
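AlphaScreen read-out: signal falls as enzyme removes the 3' tyrosine-FITC from a 5'-biotinylated DNA oligo (15 nM, 5 min, RT). Enzyme was E. coli-made recombinant Tdp1 at 1 nM, exposed to compound for 15 min beforehand; beads 10 ug/ml, 10 min.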
The depositor's hits bear a star; ? = inconclusive; . = no result given; [ ] = dose if it differs, or a comment. Unless noted, the call rests on the fitted dose curve; in most records, active means well fitted curve in the direction sought with a large enough effect; inconclusive means small, poorly fitted or top-dose-only effect, or another doubt; inactive means no such curve, though single readings can be large; an effect the other way counts as inactive or inconclusive. On the % scale 0 is the no-effect control and ±100 the full control effect.

SMILES | Six1-Eya2 blk | TDP1 cell CPT | TDP1 cell noCPT | CtBP-E1A blk | IL-1B inflam inh | TDP1 inh
N#C/C(=C\c1ccc(N2CCOCC2)o1)C(=O)Nc1ccc(O)cc1 | ? | ? | 29.1µM* | ? | -55.3* | 6.0%
Cc1ccc(S(=O)(=O)NC(C)C(=O)OCC(=O)Nc2sccc2C(N)=O)cc1 (stereo not given) | 0.4 | -9.2% | -2.8% | 4.8 | 2.5 | .
CC1=C(C(=O)OC(C)C)[C@@H](c2cccc3nonc23)C([N+](=O)[O-])=C(C)N1 | . | ? | 14.6µM* | . | . | 7.3%
CCc1cccc2c(-c3ccccc3)nc(SCC(=O)Nc3ccc(OC)cc3)nc12 | . | -10.6% | 5.1% | . | . | 4.7%
COc1ccc(C(=O)NCC(C)(c2ccccc2)c2ccccc2)cc1S(=O)(=O)N1CCOCC1 | -2.3 | ? | ? | 3.2 | 1.0 | .
c1ccc(CN2CCC(Nc3nc(-c4ccccc4)nc4ccccc34)CC2)cc1 | -10.8 | 10.8% | ? | 0.4 | -52.0* | -2.3%
CCCc1nc2sc3c(c2c(=O)n1NC(=O)CCC(=O)O)CCCC3 | 6.1 | -6.3% | -9.3% | 11.1 | -3.4 | 5.2%
CCOc1ccc(NC(=O)CN2C(=O)C3(SCC(=O)N3c3ccc(F)cc3)c3ccccc32)cc1 (stereo not given) | . | 23.1µM* | ? | . | . | 0.0%
CCc1nnc(NC(=O)[C@@H](NC(=O)c2cccc(S(=O)(=O)N(CC)CC)c2)C(C)C)s1 | -5.0 | -18.4% | -23.5% | 4.0 | -8.9 | -8.8%
COc1ncc(-c2ccc3c(c2)S(=O)(=O)c2cccc(C(=O)O)c2C3=O)cn1 | 7.6 | 6.2% | 9.7% | . | 29.5 | 0.5%
COc1cc(C2C(=O)N(C3CCCCCC3)CC(=O)N2Cc2ccccc2)ccc1OC(C)C (stereo not given) | . | ? | 23.1µM* | . | . | 2.6%
CC(=O)c1ccc(NC(=S)NCc2ccco2)cc1 | 0.1 | 4.3% | 2.3% | -0.9 | ? | -4.7%
COc1ccc(-n2nnnc2C2CCN(S(=O)(=O)c3cccc(C(F)(F)F)c3)CC2)cc1 | . | -19.5% | -13.5% | . | . | -2.3%
COc1cc(/C=C2\CCC(C)C3=C(c4cc(OC)c(OC)c(OC)c4)C(C#N)=C(N)OC32)cc(OC)c1OC (stereo not given) | -7.6 | 2.59µM* | 3.66µM* | 2.6 | -15.8 | .
COc1cccc(C2CC(=O)N3CN(c4ccccc4F)CSC3=C2C#N)c1 (stereo not given) | -0.6 | ? | ? | -1.7 | 7.0 | 6.5%
O=C1COc2ccc(C(=O)COC(=O)COc3ccccc3[N+](=O)[O-])cc2N1 | -3.6 | -0.7% | -3.4% | 10.6 | 9.4 | 0.0%
Cc1ccc(Cl)cc1N1CCN(C(=O)c2cn(C3CCCCC3)c(=O)c3c2c2ccccc2n3C)CC1 | . | 23.1µM* | 18.4µM* | . | . | 7.5%
CC(=O)c1ccc(N2CCN(C(=O)C3CCN(S(=O)(=O)Cc4ccccc4)CC3)CC2)cc1 | 3.3 | -23.6% | ? | 3.3 | 14.2 | 4.9%
Cc1c(P(=S)(c2ccccc2)c2ccccc2)[n+]2ccccc2n1CCCc1ccccc1 | . | . | . | . | . | 2.0%
CN(C)CCCn1c(NCc2ccc3c(c2)OCO3)nc2ccccc21 | -0.3 | -29.3% | -22.9% | 0.4 | ? | 0.5%
COc1ccc(NC(=O)CCc2c(C)nc3c(-c4ccc(F)cc4)c(C)nn3c2C)c(OC)c1 | . | 23.1µM* | 20.6µM* | . | . | 5.8%
CCOC(=O)Nc1ccc2c(c1)N(C(=O)CCN(CC)CC)c1ccccc1S2=O (stereo not given) | 5.0 | 2.59µM* | 3.66µM* | -3.1 | -100.1* | .
O=C(Nc1cccs1)Nc1ccc(Br)cc1F | -7.5 | ? | 20.6µM* | 4.0 | . | -3.4%
CCc1ccc(-c2cn(C3CCCCC3)c(=S)[nH]2)cc1 | -28.7 | ? | 8.2µM* | -4.5 | -68.4* | 5.3%
COCCCn1c(=O)c2ccccc2n(CC(=O)Nc2ccc3c(c2)OCCO3)c1=O | 6.7 | 3.3% | -0.5% | -1.2 | -5.2 | 7.1%
SMILES | Six1-Eya2 blk | TDP1 cell CPT | TDP1 cell noCPT | CtBP-E1A blk | IL-1B inflam inh | TDP1 inh
COc1cc2[nH]c(=O)n(CCCCCC(=O)N3CCN(c4ccccc4)CC3)c(=O)c2cc1OC | ? | 20.6µM* | 16.4µM* | -23.4 | -13.9 | 5.6%
COCC(=O)N1CCC2(CC1)CN(Cc1cc(C(F)(F)F)cc(C(F)(F)F)c1)C2 | . | -2.2% | -5.6% | . | . | .
CCc1ccc(N2C=C(C(=O)OC)C(c3ccccc3F)C(C#N)=C2N)cc1 (stereo not given) | -6.8 | ? | 23.1µM* | 1.2 | -20.6 | .
CC(=O)Nc1cccc(NCC(=O)Nc2cc(S(=O)(=O)N3CCCCC3)ccc2Cl)c1 | -12.6 | ? | ? | -5.1 | -19.7 | 2.1%
CCCCNC(=S)Nc1ccc2nc(N3CCN(CC)CC3)cc(C)c2c1 | 10.5 | 23.1µM* | 23.1µM* | -7.5 | ? | .
Cc1cc(O)cc(=O)n1Cc1ccco1 | 2.3 | -1.8% | 9.2% | 1.8 | 7.4 | -1.0%
O=c1cc(CN2CCN(c3ccccc3F)CC2)c2cc(O)c(-c3ccccc3)cc2o1 | 2.1 | ? | 6.51µM* | -2.0 | 32.1 | 3.8%
